Hits are enriched below; roughly 4.9% of the tested compounds scored in any of these assays.
tim10-1 inh: growth inhibitors of tim10-1 mutant yeast, primary screen, luminescence, uHTS. inhibition, % at 20 µM. hit rate 2.2% among 330,000. S. cerevisiae tim10-1 ts strain growth, BacTiter-Glo, 24 h;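 active means inhibition of at least 40%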;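 further: mutant grown at 25 °C; 0% = DMSO wells with yeast and 100% = wells holding no yeast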
TIM10 inh: growth inhibitors of isogenic TIM10 control yeast, primary screen, counter-screen for tim10-1 yeast inhibitor project, luminescence, uHTS | S. cerevisiae TIM10 strain growth, BacTiter-Glo luminescence, 24 h | AID 463195, 2010 | inhibition, % at 10 µM | hit rate 1.4% among 330,000;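 active means inhibition of 40% or more at the single tested concentration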;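 further: wild-type TIM10 isogenic control strain grown at permissive 25 °C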
NALP1 inh: NALP1 inflammasome inhibitors in reconstituted yeast, colorimetric, S. cerevisiae, triplicate retest; S. cerevisiae NALP1/ASC/caspase-1 growth, X-gal OD620, 72 h; inhibition, % at 10 µM; hit rate 0.61% among 280,000; AID 2071, 2009; in the data active means inhibition mostly above about 24%, no sharp cut-off; inactive means mostly below about 32%
SKKanGAS inh: S. pyogenes SKKanGAS growth inhibitors in kanamycin, primary screen, streptokinase expression inhibitor project, SKKanGAS strain, BacTiter-Glo luminescence | 6 h | inhibition, % at 7.5 µM | hit rate 1.3% among 300,000;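 active means mean replicate score, as percent of positive control median, at least 50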;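 further: strain carries kanamycin resistance gene driven by streptokinase promoter and grows in 40 µg/ml kanamycin; loss of luminescence reflects streptokinase promoter inhibition or plain growth inhibition; 0% = median of DMSO wells and 100% = positive control at its reference dose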
NALP3 yeast inh: NALP3 inflammasome inhibitors in reconstituted yeast, primary screen, luminescence, uHTS; Yeast reconstituted NLRP3/ASC/caspase-1, beta-gal luminescence, 24 h; inhibition, % at 10 µM; hit rate 0.39% among 330,000; AID 2825, 2010;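 active means inhibition of 50% or more; inactive means inhibition below 50%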;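 further: plate controls were induced DMSO wells for no effect and uninduced yeast grown without galactose for full effect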
tim23-1 inh: growth inhibitors of tim23-1 mutant yeast, primary screen, luminescence, uHTS | S. cerevisiae tim23-1 growth, BacTiter-Glo luminescence, 24 h | inhibition, % at 20 µM | hit rate 1.3% among 330,000 | AID 463212, 2010;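 active means growth inhibition of the mutant yeast at or above 50%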;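 further: temperature-sensitive mutant grown at 25 °C; plate controls were DMSO-treated mutant yeast for no effect and medium wells lacking yeast for full effect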
Starred values were filed as active, the others as inactive; . = not tested or not shown.

SMILES | tim10-1 inh | TIM10 inh | NALP1 inh | SKKanGAS inh | NALP3 yeast inh | tim23-1 inh
COc1ccc(/C=C2\C(=O)OCc3cc(OC)c(OC)cc32)cc1OC | 23.4 | 27.4 | 14.2 | -0.6 | 0.2 | 23.5
CN1CCC(Oc2ccccc2Sc2ccc(C(F)(F)F)cc2)CC1 | 20.2 | 11.3 | 43.2 | 6.5 | 18.3 | 3.5
COc1cccc(C(=O)OCC(=O)Nc2nnc(-c3ccccc3)o2)c1 | 8.3 | 5.3 | . | 67.9* | 12.3 | 3.9
O=C(N/N=C1/C(=O)c2cccc3cccc1c23)c1ccc(Cl)cc1 | 34.4 | 35.4 | 1.6 | 99.8* | 29.7 | -5.8
O=C(C1CCCCC1)N1CCC(c2nc3c(nnn3Cc3c(F)cccc3Cl)c(=O)[nH]2)CC1 | 4.6 | -0.5 | 3.4 | 67.8* | 3.2 | -0.2
CN1CCN(c2nc(-c3ccccn3)nc3ccccc23)CC1 | -8.3 | -57.2 | 18.7 | 1.9 | -2.7 | -38.9
CN1CCc2c(n(CC(O)CN3C(=O)c4ccccc4S3(=O)=O)c3ccccc23)C1=O (stereo unspecified) | . | . | -71.3 | . | . | .
Cc1ccc(-n2nc(C)c3c(C)c(CCC(=O)NC(C)c4ccccc4)c(C)nc32)cc1 (stereo unspecified) | 24.2 | 24.7 | 38.9* | 8.4 | 13.8 | 13.5
N#CC1(NC(=O)COC(=O)c2cc([N+](=O)[O-])ccc2N2CCOCC2)CCCCC1 | -11.9 | 6.0 | . | -4.1 | 18.7 | 6.2
CCCC(Oc1ccc(Br)cc1)c1nc2c3cc(OC)c(OC)cc3nc(=S)n2[nH]1 (stereo unspecified) | 39.5 | -22.8 | 0.7 | 100.1* | 22.3 | 18.7
Cc1cc(NCc2ccccn2)n2ncc(-c3ccccc3)c2n1 | 2.8 | -12.2 | 10.9 | 65.8* | 20.6 | -29.9
O=c1c2ccccc2nc(/C=C/c2ccc([N+](=O)[O-])cc2)n1CCCO | 5.7 | 4.7 | 31.5 | 3.3 | -3.6 | 5.0
Cc1sc2ncnc(N3CCC(C(=O)Nc4ccc(Cl)cc4Cl)CC3)c2c1C | 28.3 | 14.9 | . | 50.3* | 32.7 | 19.1
Cc1cccc(/C=N/NC(=O)c2cc(Br)ccc2OCc2ccccc2)n1 | 20.4 | -10.0 | -7.0 | 18.6 | 7.1 | 19.7
c1ccc(C2=NNC(c3ccccn3)=NN2)nc1 | 31.9 | 29.7 | -0.1 | 4.1 | 18.7 | 26.4
N#Cc1c(NCCCO)nc(NCc2ccccc2)c2c1CCN(Cc1ccccc1)C2 | 38.0 | 12.5 | -0.8 | 2.2 | 12.8 | 14.0
Cc1ccnc(NS(=O)(=O)c2ccc(NS(=O)(=O)c3cc(Cl)ccc3Cl)cc2)n1 | 4.1 | 7.7 | 40.4* | 18.9 | 5.5 | 6.3
COc1nc(Nc2nc3ccccc3c(=O)[nH]2)nc2ccc(C)cc12 | 25.2 | 37.2 | . | 85.2* | 22.1 | 21.3
COc1cccc(-c2cc(C(F)(F)F)nc(N3CCC(C)CC3)n2)c1 | 5.3 | -6.6 | 31.4 | 67.5* | 6.2 | 9.4
CCC(c1nnnn1C(C)(C)CC)N(CCCO)Cc1cc2cc(C)cc(C)c2[nH]c1=O (stereo unspecified) | . | . | 34.6* | 0.5 | . | .
Oc1ccccc1N1CCN(c2ncccn2)CC1 | -20.5 | -16.3 | 22.0 | 0.6 | 47.5 | 4.6
O=c1cc(CSc2ccc(Cl)cc2)nc(-c2ccccc2)[nH]1 | 14.8 | 25.8 | 11.0 | 4.3 | 16.7 | 17.9
Cc1onc(-c2ccccc2)c1C(=O)NC(=S)NNC(=O)c1cccnc1 | 23.1 | 19.8 | 9.9 | 23.4 | 11.9 | 12.6
COc1ccc(N2CCN(C(=O)COC(=O)c3ccc(CSC)o3)CC2)cc1 | 8.4 | 1.3 | . | . | 17.6 | 4.0
CN(C)c1ccnc(Oc2ccc(Cl)cc2)c1C#N | 19.5 | 3.4 | 16.0* | 0.0 | 34.8 | 19.0
SMILES | tim10-1 inh | TIM10 inh | NALP1 inh | SKKanGAS inh | NALP3 yeast inh | tim23-1 inh
CCn1cc(C(=O)O)c(=O)c2cc(F)c(N3CCN(S(=O)(=O)c4ccc(NC(C)=O)cc4)CC3)cc21 | 17.9 | -6.2 | 31.5 | 53.3* | 12.1 | -8.9
Cc1ccc(C(=O)N2CC3(C)CN(C(=O)c4ccc(C)cc4)CC(C)(C2)C3=O)cc1 | 14.4 | 9.7 | 26.9 | -2.9 | 5.7 | 27.4
CCc1noc(C)c1C(=O)N1CCCSC1=Nc1ccccc1Cl | 14.4 | 3.4 | . | 2.3 | 14.2 | 12.9
Cc1ccc(C)c(-c2nnc(NC(=O)CCS(=O)(=O)c3ccccc3)o2)c1 | -9.8 | -2.8 | . | 51.3* | 15.5 | 3.4
CC(C)(C)c1ccc(C(=O)CC(=O)c2cc(Cl)ccc2O)cc1 | 36.0 | 20.4 | -8.9 | 90.8* | 14.3 | 20.7
Cc1ccc(-c2nc(N)sc2C)cc1 | 13.7 | -3.9 | -3.7 | -15.5 | 9.6 | 3.2
O=C(NNC(=S)Nc1ccccc1)c1ccc(O)cc1 | -4.8 | 2.7 | . | -5.3 | -0.9 | 8.2
COCC1=C(C(=O)OC(C)OC(=O)OC(C)C)N2C(=O)[C@@H](NC(=O)/C(=N\OC)c3csc(N)n3)[C@H]2SC1 (stereo partly specified) | -0.9 | -4.8 | . | 101.8* | 12.9 | 1.4
CCc1ccc(N2CC(C(=O)Nc3nnc(CC)s3)CC2=O)cc1 (stereo unspecified) | 6.3 | -11.3 | 31.8 | -9.0 | 6.8 | 4.4
CC(C1CC2CCC1C2)n1c(COc2ccccc2F)nnc1SCC(N)=O (stereo unspecified) | 20.2 | 10.2 | 24.4 | 6.3 | 13.7 | 12.3
N#Cc1ccccc1S(=O)(=O)N1CCN(c2nc(-c3cccnc3)nc3ccccc23)CC1 | 32.3 | 19.4 | . | . | 12.1 | 36.4
CSc1ccc(/C=C/C(=O)c2ccc(NC(C)=O)cc2)cc1 | 16.3 | 23.5 | 53.2* | -12.0 | 22.2 | 17.1
CCCCC(=O)Nc1ccc(NC(=O)c2ccc([N+](=O)[O-])cc2Cl)cc1OC | 13.6 | 7.4 | 23.6 | 2.3 | 12.9 | 2.6
c1ccc2c(c1)nc(NCc1ccc3c(c1)OCO3)n2CCN1CCOCC1 | 13.3 | -2.1 | 10.3 | -4.9 | 11.3 | 0.9
Cc1cc(NCc2ccccn2)n2ncc(-c3ccc(Cl)cc3)c2n1 | 35.7 | 29.4 | 21.4 | 82.2* | 22.7 | 45.5
COc1cc(Br)cc(/C=N/NC(=O)Cc2ccc(C(F)(F)F)cc2[N+](=O)[O-])c1O | 13.3 | 17.5 | 19.4 | 97.8* | 16.0 | 5.7
NS(=O)(=O)c1ccc(O)c(NC(=O)c2ccc([N+](=O)[O-])o2)c1 | -3.9 | 8.9 | 9.7 | 3.7 | 16.0 | 6.5
Cc1ccc(S(=O)(=O)N2CCN(CC(=O)Nc3ccc(N4CCOCC4)cc3)CC2)cc1C | 17.5 | 4.1 | 16.5 | 9.1 | 11.2 | 19.4
CC(=O)OCC1=C(C(=O)O)N2C(=O)C(NC(=O)C(C)Cn3nc(C)c(Cl)c3C)C2SC1 (stereo unspecified) | 20.9 | 5.1 | -8.3 | 100.9* | 32.6 | -8.9
COc1ccc(-c2nc(SC(C)C(=O)NC3CC3)n[nH]2)cc1 (stereo unspecified) | 9.1 | 6.0 | . | . | 11.1 | 18.2

Source: PubChem BioAssay
